A1 inhib: blocks A1 activity; MEF A1-2A-BIM cells, caspase-Glo luminescence, 3 h; percent of clofoctol signal, DMSO as zero; caspase activation, % (no concentration beside the values); 21,000 compounds, 0.51% hits;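 active = most replicate scores above 10, or exactly half above 10 with mean activity above 10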;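 note: effector caspase 3 and 7 activity cleaving a DEVD luciferin substrate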
BJeLR viability: BJeLR cell viability reduction | BJeLR fibroblasts viability, CellTiterGlo ATP luminescence, 48 h; HRASV12, hTERT and SV40 LT/ST transformed | viability loss activity score, % (concentration not given with the values) | 30,000 compounds, 0.64% hits | AID 2275; in the data active = viability loss activity score above about 50%;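 note: higher score means fewer live cells and less ATP luminescence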
An asterisk follows results filed as active; nt = no result shown. Compounds with a hit are over-represented: about 0.9% of the library has one in this group of screens.

SMILES	A1 inhib	BJeLR viability
CC(/C=C/[C@@]1(C)[C@H](C)CCC(=O)[C@@H]1C)=C\Cc1c(O)c(Cl)c(C)c(C=O)c1O	-1	26
C[C@]12CC[C@H](O)C[C@H]1CCC1C2CC[C@]2(C)[C@@H](C3=CC(=O)OC3)[C@@H](O)C[C@]12O (stereo partly drawn)	0	30
CC(C)Sc1nnc(OC(=O)N(C)C)n1-c1cccc(C(F)(F)F)c1	0	-6
CNc1ccc2oc(C[C@@H]3OC4(CC[C@@H]3C)O[C@H](C(C)C(=O)c3ccc[nH]3)[C@H](C)C[C@H]4C)nc2c1C(=O)O (stereo partly drawn)	-1	72*
C/C=C(/C)C(=O)O[C@H]1C(C)=C2[C@H]([C@@H]1OC(=O)CCCCC)[C@@](C)(OC(C)=O)C[C@H](OC(=O)CCC)[C@@]1(O)[C@H]2OC(=O)[C@@]1(C)O	2	26
C/C=C\C(=O)O[C@@H]1C[C@H]2O[C@@H]3C=C(C)C(=O)C[C@]3(C)[C@]1(C)[C@]21CO1	11*	101*
COc1ccc(CC2C(=O)OCC2Cc2ccc3c(c2)OCO3)cc1OC (stereo not drawn)	0	-4
CC1=C(C(=O)OC(C)(C)C)C2(C(=O)Nc3ccccc32)C(C#N)=C(N)O1 (stereo not drawn)	nt	-4
N#CC(C#N)=Cc1ccc(O)c(O)c1	-1	0
CCSc1nc2ccccc2c(=O)n1-c1cccc(OC)c1	0	0
CC[C@@H]1/C=C\C=C\C[C@H](C)C(O)[C@](C)(O)C(=O)[C@H](C)C(O)[C@H](C)C(=O)[C@H](C)[C@@H](O)[C@H](C)/C=C/C(=O)O[C@H]2[C@@H](C)[C@@H](CC1)O[C@@]1(CC[C@@H](C)[C@@H](C[C@H](C)O)O1)[C@@H]2C (stereo partly drawn)	-1	-16
CO[C@@H]1[C@H](O)[C@@H](O[C@@H]2C[C@H]3CC[C@@H]4C(CC[C@]5(C)[C@@H](C6=CC(=O)OC6)CC[C@]45O)[C@@]3(C)[C@H](O)C2)O[C@H](C)[C@@H]1O[C@@H]1O[C@H](CO)[C@@H](O)[C@H](O)[C@H]1O (stereo partly drawn)	0	111*
CCC(C)(O)C(=O)O[C@H]1C(=O)O[C@@H]2C[C@H]3C(C)=CC(=O)[C@@H](O)[C@]3(C)[C@H]3[C@@]4(O)OC[C@]32[C@@H]1[C@@H](C)[C@H]4O (stereo partly drawn)	9	114*
CC(=O)O[C@@H](c1nc2ccccc2c(=O)n1[C@@H]1C[C@@]2(OC1=O)c1ccccc1N1C(=O)[C@H](C)N(O)[C@@H]12)C(C)C	0	-5
COc1cccc(OC)c1C1=NCC(=O)Nc2c1oc1ccc(Br)cc21	3	55*
CC(Cc1c[nH]c2ccccc12)N(Cc1ccccc1)Cc1ccccc1 (stereo not drawn)	nt	3
CO[C@H](C)C(O)(C(=O)OCC1=CCN2CC[C@H](O)[C@@H]12)C(C)C (stereo partly drawn)	-1	5
CCN1C[C@]2(C)CC[C@H](OC)[C@@]34C2[C@H](O)C([C@@H]13)[C@@]1(OC)C[C@H](OC)[C@H]2C[C@@H]4[C@@H]1[C@H]2O	0	3
CC1=CC2/C=C(\C)CCC(O)C(O)/C=C/C(=O)C23C(=O)NC(CC(C)C)C3C1C (stereo not drawn)	77*	96*
COc1ccc(-n2c(C)nc3ccccc3c2=O)cc1	1	0
O=C1NC(=O)C(=Cc2cn(Cc3ccccc3)c3ccccc23)C(=O)N1	33*	5
Cc1ccc(-c2nc(Cn3cc(C=C4C(=O)N(C)C(=O)N(C)C4=O)c4ccccc43)no2)cc1	nt	-2
CN1Cc2c(ccc3c2OCO3)C2C(O)Cc3cc4c(cc3C21)OCO4 (stereo not drawn)	2	72*
Cc1ccccc1OCCCn1cc(C(=O)C(C)(C)C)c2ccccc21	nt	4
CCc1ccc(NC2=NCCS2)cc1	-3	7
SMILES	A1 inhib	BJeLR viability
C[C@H]1O[C@@H](O[C@H]2[C@@H](O)C[C@H](O[C@H]3[C@@H](O)C[C@H](O[C@H]4CC[C@@]5(C)[C@H](CC[C@@H]6[C@@H]5CC[C@]5(C)[C@@H](C7=CC(=O)OC7)CC[C@]65O)C4)O[C@@H]3C)O[C@@H]2C)C[C@H](O)[C@@H]1O	0	134*
COC1CC(OC2C(C)OC(OC3C(C)OC(OC4C(C)OC(O[C@H]5CC[C@@]6(C)C(=CC[C@]7(O)C6CC(OC(=O)c6ccccc6)[C@@]6(C)[C@]7(O)CC[C@@]6(O)C(C)=O)C5)CC4OC)CC3OC)CC2OC)OC(C)C1O (stereo partly drawn)	0	75*
N#Cc1c(/N=C/c2cc(Br)ccc2O)sc2c1C1CCN2CC1	nt	-2
Cc1ccc(S(=O)(=O)N2CCCCC2)cc1C(=O)Oc1cccc2cccnc12	-1	-4
Cc1ccc2[nH]cc(CC(C)N)c2c1 (stereo not drawn)	0	5
CC(C)(C)c1cc(C=C(C#N)C#N)cc(C(C)(C)C)c1O	-2	71*
OC[C@H]1O[C@@H](n2cnc3cc(Cl)c(Cl)cc32)C(O)[C@H]1O (stereo partly drawn)	4	-4
C/C1=C/C(=O)O[C@@H]2C[C@@H](CC[C@H](C)/C=C\CC1)O[C@@](O)([C@@H]1CSC(=O)N1)C2	23*	41
C[C@@H]1C[C@@H]([C@H](O)CC2CC(=O)NC(=O)C2)C(=O)[C@@H](C)C1	5	61*
O=C(c1cnn(-c2ccccc2)c1-n1cccc1)N1CCC2(CC1)OCCO2	0	-2
CNc1ccccc1C(=O)O	0	-7
O=[P+](c1ccccc1)c1ccccc1	0	-9
C[C@@H]1CC([C@H](O)CC2CC(=O)NC(=O)C2)C(=O)[C@@H](C)C1 (stereo partly drawn)	4	87*
COC(=O)[C@@]12C(=O)C(C)C(=O)[C@]1(C)C(C)=C[C@H]1[C@]3(C)CC[C@H](OC(C)=O)C(C)(C)[C@H]3CC[C@@]12C (stereo partly drawn)	0	-5
CC(=O)O[C@H]1C[C@H](O[C@H]2[C@@H](O)C[C@H](O[C@H]3[C@@H](O)C[C@H](O[C@H]4CC[C@@]5(C)C(CCC6C5C[C@@H](O)[C@]5(C)[C@@H](C7=CC(=O)OC7)CC[C@]65O)C4)O[C@@H]3C)O[C@@H]2C)O[C@H](C)[C@H]1O[C@@H]1O[C@H](CO)[C@@H](O)[C@H](O)[C@H]1O (stereo partly drawn)	0	109*
CCC1(CC)OC(c2cccnc2)Nc2ccccc21 (stereo not drawn)	1	0

Screening results (PubChem)
